SMILES strings stand for the structures. Out of some 69,000 compounds screened, about 8,600 (12%) showed an effect of 50% or more. This excerpt belongs to a sample that is enriched for strong results.

This test deals with Plasmodium berghei. Kind of test: Screen against P. berghei liver stage (PbLuc), transformed with Luciferase, at 10uM. The class given is functional, HepG2. The following applies: tested at 10 uM.
As for `CN(Cc1ccoc1)C(=O)C1(Oc2ccc(Cl)cc2)CCNCC1`, the INHIBITION turned out to be 11.9%.

Take `CC(=O)c1ccc(N2CCC3(CCC(=O)N(C4CC4)C3)CC2)nc1`: the INHIBITION is given as -25.7%.

In the case of `NC(=O)CSc1nccc(-c2ccc3c(c2)OCO3)n1`, the INHIBITION turned out to be -22.6%. Then `CN1[C@@H]2CC[C@H]1CN(c1cc(Sc3cccs3)nc(N)n1)CC2`, with 49.2%; and `Fc1cccc2[nH]c(CN3CCn4c(nnc4C4CC4)C3)nc12`, with -33.5%. On to `COCc1noc(CN2C[C@H](C3CC3)[C@@H](N(C)C)C2)n1`, for which the INHIBITION is 17.1%. Then `COc1ccc(CN2C[C@@H]3OCCN(c4ncccn4)[C@@H]3C2)cc1`, with 32.4%. Then `CC1CCC(NC(=O)c2nn(C)cc2I)CC1` (centres undefined), with -32.5%. Then `CCc1nccn1-c1cncc(C2CCCN2CC(=O)N2CCCC2)n1` (centres undefined), with 4.08%; and `CN(CCc1ccccn1)C(=O)C(c1cccnc1)N1CCOCC1` (centres undefined), with -29.2%.

Regarding `CC/C=C(\C)CN1CCC(CNC(=O)c2ccc(=O)[nH]c2)CC1`, the INHIBITION is reported as -24.7%. Then `Cc1ccsc1CN1C[C@@H]2COC[C@]2(CNC(=O)c2ccco2)C1`, with 63.7%; and `CSc1ccc(CN(CCO)C(=O)CCc2cccc(F)c2)cc1`, with -1.04%; and `CCN(CC)C(=O)c1nnsc1-c1ccc(Cl)cc1`, with 33.9%. Then `O=C(c1nc(N2CCCC2)ncc1Cl)N1CCN(Cc2ccsc2)CC1`, with 72.1%.

For `c1cnc(NC2COC3(CCN(Cc4cc[nH]n4)CC3)C2)nc1` (centres undefined), the INHIBITION is given as 26.3%. Then `CC(C)=CCN1C[C@@H](C(=O)O)C[C@H](C(=O)Nc2ccc(C)nc2)C1`, with 28.5%; and `CC(C)n1c2ccccc2c2c1cc(C(=O)NCCO)n2C(=O)N(C)C`, with 55.7%; and `CCCc1csc(-c2ccc(S(C)(=O)=O)cc2)n1`, with -39.1%. On to `CCc1noc(CS(=O)(=O)C(C)c2nc(C3CC3)no2)n1` (centres undefined), for which the INHIBITION came out at 51.5%. Regarding `CCc1nccn1C1CCCN(C(=O)c2cnc3ccccc3n2)C1` (centres undefined), the INHIBITION stood at 29.2%. As for `COc1cc(N2C[C@H](OCc3cccnc3)[C@H]3OCCC[C@H]32)ncn1`, the INHIBITION is on record as 10.6%.

Take `CC[C@@]1(O)CCN(Cc2cc(C3CCCCC3)no2)C[C@H]1O`: the INHIBITION worked out at 56.6%.

Regarding `O=C(NCCNc1cnccn1)N1CCCCCC1`, the INHIBITION was found to be 47%. Then `CCc1cc(NC2CCS(=O)(=O)CC2)nc(N2CCCCC2)n1`, with 23.3%; and `CCOC(=O)c1ccc(S(=O)(=O)NCc2cccnc2N(C)C)cc1`, with 83.2%. Then `Nc1cc2c(nn1)CCN(C(=O)CC1CCCCC1)C2`, with 50.3%.

With `CCc1nc(C2CCCN2C(=O)c2ccc3c(c2)nc(C)n3C)no1` (centres undefined), the INHIBITION is recorded as -8.3%.

On to `Cc1nc(CN2CCCCC2Cn2cncn2)nc2ccccc12` (centres undefined), for which the INHIBITION came to 51.3%. Then `Cc1[nH]ccc1C(=O)N1C[C@@H]2CC[C@H]1CN(S(=O)(=O)N(C)C)C2`, with 21.5%; and `Cc1cccc(COc2ccc(C(C)NS(N)(=O)=O)cc2)c1` (centres undefined), with 9.16%. As for `COc1ccc(C)cc1C(=O)N1C[C@@H](CN(C)CCO)[C@@H](CO)C1`, the INHIBITION was 56.9%.

As for `Cc1ncsc1-c1nnc(C2CCN(CC3CCCCC3)CC2)o1`, the INHIBITION amounted to -18.4%. Then `COc1cccc(-c2cc(C(=O)NCCn3nc(C)nc3C)[nH]n2)c1`, with -13.6%; and `COCCN1CCOCC2(C1)CN(C(=O)c1conc1C)CCO2` (centres undefined), with 53.4%. Then `CS(=O)(=O)N[C@@H]1CN(Cc2ccco2)C[C@@H]2CCCO[C@@H]21`, with 5.96%; and `COc1cccc(CN(C)Cc2cccc(C#N)c2)c1OC`, with -3.19%; and `N#Cc1ccccc1CN1CCCC(c2nccn2CC2CC2)C1` (centres undefined), with 33.4%. Then `CNCC[C@H]1CC(C)(C)Oc2ccc(C)cc21`, with 53%; and `Cc1ccc(CN2CCc3ncnc(-c4ccc(F)cc4)c3CC2)o1`, with 13.7%.

With `CC(C)(C)NC(=O)CN1CCCC(c2ccc(C(=O)O)cc2)C1` (centres undefined), the INHIBITION came out at 26.9%. Turning to `Cc1nc(CN2CCOC3(CCCC3)C2)no1`, the INHIBITION is recorded as 42.5%. For the compound `N#CC1(NC(=O)COC(=O)Cc2cc(Cl)c3c(c2)OCCO3)CCCC1`, the INHIBITION is given as 38.9%. As for `CCc1nc(C2CCCN(C(=O)C(C)(C)NS(C)(=O)=O)C2)no1` (centres undefined), the INHIBITION is recorded as 3.73%. Then `Cc1ccc(NC2CCN(C(=O)c3cc4c(s3)CCC4)CC2)nn1`, with -11.4%; and `CN(C)C1CCN(C(=O)Cc2csc(-c3ncccn3)n2)CC1`, with -31.3%. Then `CCO[C@H]1C[C@@H](O)C12CCN(C1CCN(c3ccccc3C)CC1)CC2`, with 69.4%; and `N#Cc1ccc(N2CCC(NS(=O)(=O)c3cccs3)CC2)c(F)c1`, with 20.9%. Then `Cc1cc(C)n(Cc2cc(C(=O)N3CCCCC3c3nccs3)n[nH]2)n1` (centres undefined), with 7.83%; and `Cc1cc(N2Cc3cnn(CCO)c3C2)nc(-c2ccccc2)n1`, with -81.1%. Take `Oc1cc(CN2CCC(O)(Cn3ccnc3)CC2)nc2c(Cl)cccc12`: the INHIBITION turned out to be 27.6%. Then `O=c1[nH]c(NCc2cccc(OC(F)F)c2)nc2c1CCNC2`, with 88%; and `Cc1nc(CN2CCCN(C(=O)c3sccc3C#N)CC2)cs1`, with -27.8%; and `Cn1nc(C(=O)NCc2ccccc2C(F)(F)F)c2c1CCS(=O)(=O)C2`, with 45.8%. For `CN1CC2(CCCN(C(=O)Cc3cccc(O)c3)C2)OC1=O` (centres undefined), the INHIBITION worked out at 16.3%. Consider `CCOCCOC(C)C(=O)NCc1ccc(N2CCCCC2)cc1` (centres undefined), for which the INHIBITION is 21.7%.

`Cc1cc(-c2cnc(N3CCCC(C)C3)nc2C(C)C)on1` (centres undefined): the INHIBITION is on record as 26.3%. Then `CN1CCC(CN(C)C(=O)c2cc(C3CCCN3C)ccn2)CC1` (centres undefined), with -12.9%; and `CC1c2ncc(COc3cccnc3)n2CCN1C(=O)C1=CCCC1` (centres undefined), with -7.11%. For `Cc1csc(C2(NCc3nc(-c4ccco4)no3)CCCC2)n1`, the INHIBITION was found to be 62%. Consider `CS(=O)(=O)Cc1nc(CNc2c(F)cc(F)cc2F)cs1`, for which the INHIBITION is given as 40.4%. Then `COCCCSc1ccc(NCc2ccc(C)cn2)cc1`, with 72.2%; and `O=C(c1cnccn1)N1CC[C@H]2[C@@H]1CCC(=O)N2c1cccnc1`, with 22.9%. Then `c1cncc(OCCCNC2COc3ccccc3C2)c1` (centres undefined), with 38.5%; and `O=C(Cn1c(=O)oc2ccccc21)N1Cc2cnn(CCO)c2C1`, with 13.7%. With `Cc1nc(C)c(C(=O)NCCNC(=O)Cc2ccc(F)cc2)s1`, the INHIBITION is on record as -29.9%. Then `O[C@@H]1CC(CNCC2CC2)(COc2cccnc2)C[C@@H]1O` (some centres undefined), with 51%.

With `COc1ccc(CN2CCc3nnc(COCCN(C)C)n3CC2)cc1`, the INHIBITION is reported as 22.4%.

For `Cc1cc(C)c2c(OCC(=O)NCC(O)C(F)(F)F)nn(C)c2n1` (centres undefined), the INHIBITION was -23.4%. Then `Cc1nn(C)c(C)c1C1CCCN1Cc1cn2ccsc2n1` (centres undefined), with 74%; and `O=C(c1c[nH]c(=O)[nH]1)N1CCCC2(CCC(=O)N(C3CCCC3)C2)C1` (centres undefined), with 37.7%; and `CO[C@H]1CNC[C@@H]1NC(=O)CCc1nc(-c2ccccc2)no1`, with 0.426%. Then `CCn1cnc(NC(=O)N2CCCC(c3ccccc3)CC2)n1` (centres undefined), with 22.4%. In the case of `N#Cc1cccc(NC(=O)N[C@H](CO)c2ccccc2)c1`, the INHIBITION is given as 18.5%.
